Sampled rows, rich in hits. Any-hit rate of the full collection: about 7.6%.
MCF10A rerep – inducers of DNA re-replication in MCF 10A breast cells; MCF 10A DNA re-replication, Hoechst nuclear intensity, 48 h; AID 624296; Potency, µM (highest dose often 46.1 µM), inactives show at the highest dose activity, positive = re-replication, usual class: activators; 350,000 tested, 2.9% active; also: potency is read from the fitted curve at half-maximal effect; % of control where 0% means no effect; nearly all actives have a fitted effect of over 50% in size
KB-3-1 tox – KB-3-1 parental cell cytotoxicity; KB-3-1 viability, CellTiter-Glo ATP luminescence, 72 h; Potency, µM (doses to about 46.1 µM), actives largely listed as cytotoxic; 400,000 tested, 1.4% active; also: potency is read from the fitted curve at half-maximal effect; % is scaled to controls: 0 for no effect and ±100 for the full control effect; nearly all actives have a fitted effect of over 60% in size
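KB-3-1 parental drug-naive adenocarcinoma cells in DMEM/10% FBS, incubated 72 h at 37 C with pin-transferred compounds across a concentration series. Viability by CellTiter-Glo luminescence; concentration-response curves fitted after normalization.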
SW480 rereplic – DNA re-replication induction in SW480 cells. AID 624297. 340,000 tested, 1.8% active. Potency, µM (top dose mostly 46.1 µM), for inactives: top-dose re-replication activation, actives largely listed as activators. SW480 DNA re-replication, Hoechst DNA content imaging, 48 h; also: potency is read from the fitted curve at half-maximal effect; % of control where 0% means no effect; nearly all actives have a fitted effect of over 55% in size
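Image-based DNA-content assay: after two days of treatment, nuclei were labelled with the DNA dye Hoechst and imaged, and hits were compounds raising the count of nuclei showing high fluorescence intensity.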
KB-V1 MDR tox – KB-V1 MDR subline cytotoxicity; Potency, µM (series often up to 46.1 µM), usual class: cytotoxic; 400,000 tested, 3.4% active; KB-V1 MDR cells viability, CellTiter-Glo, 72 h; also: potency is read from the fitted curve at half-maximal effect; % is scaled to controls: 0 for no effect and ±100 for the full control effect; nearly all actives have a fitted effect of over 60% in size
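Cytotoxicity toward P-gp-expressing KB-V1 cells was determined as loss of CellTiter-Glo luminescence after 72 h at 37 degrees C. Compounds were tested in quantitative HTS format across a concentration range, with curves fitted to normalized data.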
hERG WT inh – blocks the wildtype human KCNH2 potassium channel; Q12809; U2OS, BacMam KCNH2, thallium flux FluxOr; stronger effect = lower value; activity change, % at 1.84 µM; 340,000 tested, 0.37% active;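 active = maximum activity change below -70%; inconclusive = maximum activity change between -70% and -50%; inactive = maximum activity change above -50%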; also: % is scaled to controls: 0 for no effect and ±100 for the full control effect
Target sequence (Q12809 whole entry, looked up): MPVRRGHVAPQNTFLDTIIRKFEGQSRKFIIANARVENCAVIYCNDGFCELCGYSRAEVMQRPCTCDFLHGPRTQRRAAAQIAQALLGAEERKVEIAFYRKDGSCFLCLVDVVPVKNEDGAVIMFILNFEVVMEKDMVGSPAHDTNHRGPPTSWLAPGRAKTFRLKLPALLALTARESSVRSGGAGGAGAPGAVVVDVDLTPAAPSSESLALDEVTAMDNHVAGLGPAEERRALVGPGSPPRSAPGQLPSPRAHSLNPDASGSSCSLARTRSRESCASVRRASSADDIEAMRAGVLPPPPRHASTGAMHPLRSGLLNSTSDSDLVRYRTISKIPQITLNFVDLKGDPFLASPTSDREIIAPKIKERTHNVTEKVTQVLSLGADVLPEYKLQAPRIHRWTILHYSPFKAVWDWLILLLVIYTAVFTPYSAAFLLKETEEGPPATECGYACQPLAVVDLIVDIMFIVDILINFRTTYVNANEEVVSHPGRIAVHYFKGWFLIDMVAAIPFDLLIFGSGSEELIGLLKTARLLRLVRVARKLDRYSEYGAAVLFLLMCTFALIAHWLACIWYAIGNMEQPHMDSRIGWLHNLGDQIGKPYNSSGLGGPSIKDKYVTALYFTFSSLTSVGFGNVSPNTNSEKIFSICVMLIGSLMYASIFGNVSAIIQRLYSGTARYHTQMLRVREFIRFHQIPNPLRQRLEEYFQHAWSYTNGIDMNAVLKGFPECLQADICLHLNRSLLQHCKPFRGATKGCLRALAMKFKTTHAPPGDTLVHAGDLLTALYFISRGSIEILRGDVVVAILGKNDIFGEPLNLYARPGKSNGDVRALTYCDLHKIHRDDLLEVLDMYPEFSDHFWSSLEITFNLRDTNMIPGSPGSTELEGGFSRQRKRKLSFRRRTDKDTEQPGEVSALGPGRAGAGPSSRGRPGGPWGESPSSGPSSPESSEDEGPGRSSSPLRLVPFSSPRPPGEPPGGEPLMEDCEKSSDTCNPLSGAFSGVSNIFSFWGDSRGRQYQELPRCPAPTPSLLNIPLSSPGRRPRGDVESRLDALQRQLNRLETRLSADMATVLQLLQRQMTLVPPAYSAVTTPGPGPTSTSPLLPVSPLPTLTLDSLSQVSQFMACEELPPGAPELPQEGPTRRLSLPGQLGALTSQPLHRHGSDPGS
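U2OS cells transduced with wild-type KCNH2 virus are loaded with FluxOr dye for 45 min, and thallium flux is measured in kinetic reads before and after stimulation buffer. Rate constants are normalized to DMSO controls.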
KCNH2 3.1 inh – inhibitors of human KCNH2 3.1 potassium channel isoform | U2OS KCNH2 3.1, thallium flux FluxOr; stronger effect = lower value | activity change, % (tested at about 1.8 µM) | 340,000 tested, 0.95% active;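 active = maximum activity change below -70%; inconclusive = maximum activity change from -70% to -50%; inactive = maximum activity change above -50%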;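 also: thallium influx rate constant from kinetic fluorescence after stimulation buffer; % is scaled to controls: 0 for no effect and ±100 for the full control effect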
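FluxOr-based Tl+ influx in U2OS cells transduced with KCNH2 3.1 virus; rate constants normalized to DMSO controls.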
* hit, by the source's call; i = inactive; ? = inconclusive; · = no result given; ! = repeats disagree; [ ] = dose if it differs, or a comment. Unless noted, calls follow the shape of the dose curve; as a rule, active = well fitted curve in the direction sought with a large enough effect; inconclusive = small, poorly fitted or top-dose-only effect, or another doubt; inactive = no such curve, though single readings can be large; an effect the other way counts as inactive or inconclusive.

SMILES | MCF10A rerep | KB-3-1 tox | SW480 rereplic | KB-V1 MDR tox | hERG WT inh | KCNH2 3.1 inh
Cc1ccc(-c2csc(NC(=O)C3CCN(S(=O)(=O)c4cccs4)CC3)n2)cc1 | 1.8% | 6.51µM* | ? | 9.2µM* | -5.4 | -6.4
Cc1cc(/C=C/c2ccnc3ccccc23)ccc1N | · | ? | · | 23.1µM* | · | ·
Cc1cc(C(=O)COC(=O)c2cccnc2Cl)c(C)n1-c1c(C)n(C)n(-c2ccccc2)c1=O | -3.7% | i | 2.5% | i | -3.1 | 28.8
C/C=C/c1cc(CN2CCN(c3ccccc3)CC2)c(O)c(OC)c1 | ? | ? | 10.8% | i | 33.4 | -16.6
CN(C)CCNC(=O)c1ccccc1 | -3.6% | i | -8.5% | i | 17.6 | -4.9
CCOC(=O)c1cc(-c2ccc(C)cc2)n(CCC(=O)Nc2ccc(C(C)C)cc2)c1C | · | 18.4µM* | · | ? | · | ·
CN1CCN(C2Cc3ccccc3Sc3cc(C(F)(F)F)ccc32)CC1 (configuration not stated) | ? | i | ? | i | -24.6 | -38.5
O=c1nc(-c2ccccc2Cl)c2cc(F)ccc2[nH]1 | 2.6% | i | -11.9% | i | -0.1 | -78.8*
CCCCC(=O)NC(c1cccc([N+](=O)[O-])c1)c1ccc2cccnc2c1O (configuration not stated) | ? | ? | ? | ? | -19.6 | -45.5
COc1ccc(NC(=O)CSc2nnc(Cc3cccn3C)n2CCc2ccccc2)cc1OC | 1.8% | i | -6.2% | 14.6µM* | -9.5 | 4.6
Cc1cc(Nc2cccc(Cl)c2Cl)n2ncnc2n1 | ? | i | 9.4% | i | -221.7* | -3.1
CCOCCn1ccc2c(OCC(=O)Nc3cc(OC)ccc3OC)cccc2c1=O | ? | i | ? | 16.4µM* | -1.2 | -10.4
O=C(N/N=C/c1c[nH]c2ccccc12)c1cccc([N+](=O)[O-])c1 | 1.7% | i | · | i | -7.4 | 7.3
Cc1ccc(C)c(N2CCN(C(=O)CCCOc3cc(=O)n(C)c4ccccc34)CC2)c1 | ? | ? | ? | 8.2µM* | -12.3 | 8.3
C/C(=N\NC(=O)C(C)Nc1cccc(Cl)c1)c1ccc([N+](=O)[O-])cc1 (configuration not stated) | -80.9% | i | -123.9% | 18.4µM* | -0.8 | -16.1
Nc1ccc(C(=O)NN2C(=O)[C@H](Cl)C2c2ccc(Cl)cc2)cc1 (some centres not stated) | 16.4µM* | ? | 9.2µM* | ? | -2.0 | -5.5
CCCOc1ccc(C2C(C(=O)c3ccc(C)o3)=C(O)C(=O)N2Cc2ccco2)cc1 (configuration not stated) | -2.1% | i | ? | 18.4µM* | -1.4 | 14.5
COc1cc(OC)c2c(-c3cccc(-c4ccc(C#N)cc4)c3)cc(=O)oc2c1 | ? | i | ? | ? | 7.6 | -16.9
Cc1ccc(Cl)cc1NC(=O)CC(O)(C(F)(F)F)C(F)(F)F | 26.6% | ? | 18.4µM* | 20.6µM* | -0.1 | 2.1
C#CCNc1cc(-c2ccccc2)nc2ncnn12 | -5.9% | ? | -15.4% | ? | -7.2 | 5.3
O=C(Cn1cnc2ccccc2c1=O)N1CCN(Cc2ccccc2)CC1 | -4.4% | i | -5.1% | 23.1µM* | 19.4 | 22.7
CC(C)(C)OC(=O)N1CCC(c2c(C(=O)NCc3ccccc3)cnn2-c2cccc(F)c2)CC1 | · | i | · | i | · | ·
Cc1[nH]c2c(C)cccc2c1CCNC(=O)c1ccc2c(c1[N+](=O)[O-])C(=O)c1ccccc1C2=O | 7.94µM* | ? | 18.4µM* | i | -3.4 | 1.3
O=C(CCCCCN1C(=O)c2cccc3cccc(c23)C1=O)NC1CCS(=O)(=O)C1 (configuration not stated) | -2.3% | i | 18.4µM* | i | 3.1 | -2.2
Cc1ccc(C)c(NS(=O)(=O)c2ccc3c(c2)NC(=O)CCS3)c1 | -0.1% | i | 3.2% | i | -1.3 | 12.3
SMILES | MCF10A rerep | KB-3-1 tox | SW480 rereplic | KB-V1 MDR tox | hERG WT inh | KCNH2 3.1 inh
COCc1cc(C)nc(OCC(=O)N/N=C/c2ccc(O)cc2)c1C#N | -0.8% | i | 18.4µM* | i | -9.3 | -10.7
CCNc1cccc(S(=O)(=O)N2CCCN(S(=O)(=O)c3ccc4c(c3)OCCO4)CC2)c1 | · | i | · | i | · | ·
O=C1/C(=C/c2ccccc2)Oc2cc(OC(=O)N3CCOCC3)ccc21 | 10.1% | i | -5.0% | 20.6µM* | -8.0 | 8.3
Cc1nnc2n(-c3ccccc3)c(=O)c3c4c(sc3n12)CC(C)CC4 (configuration not stated) | 4.3% | i | -2.1% | 8.2µM* | -13.1 | 5.7
COc1ccc(S(=O)(=O)Cc2ccc(C(=O)N3CCN(c4cccc(C)c4C)CC3)o2)cc1 | ? | ? | 20.6µM* | ? | 1.2 | -0.9
CSc1nc2ccc(Br)cc2[nH]1 | 0.6% | i | -1.4% | i | 1.3 | -72.2*
COc1ccc(Cl)cc1NC(=O)Cn1nnc(C(=O)NCc2ccc3c(c2)OCO3)c1N | ? | i | ? | ? | -7.1 | 11.4
Nc1ccc2c(c1)COc1ccccc1O2 | 2.8% | i | -2.7% | 18.4µM* | 25.5 | 7.5
Cc1cc(C)n(-c2nc3ccccc3nc2N2CCN(C(=O)c3ccc(Cl)cc3)CC2)n1 | 1.84µM* | i | 20.6µM* | i | 5.2 | -4.1
COc1ccc(-c2nc(Cn3c(SCc4ccccc4F)nc4ccncc43)c(C)o2)cc1 | 17.3% | i | -4.3% | ? | 11.1 | -108.9*
Cc1ccc2nc(-c3cccnc3)cc(C(=O)Nc3ccccc3[N+](=O)[O-])c2c1 | 14.6µM* | · | ? | · | -12.4 | 3.6
CNC(=O)COc1ccccc1C(=O)Nc1ccccc1 | · | ? | · | i | · | ·
Cc1ccc(-c2c(=O)n(O)c3ccccc3[n+]2[O-])cc1 | -4.9% | i | -7.7% | i | -10.5 | 9.7
CCCC(=O)NC(C)c1nc2ccccc2n1Cc1ccccc1 (configuration not stated) | · | i | · | i | · | ·
CCOc1ccccc1CNC(=O)CCn1ccc2cc(S(=O)(=O)N3CCC(C)CC3)ccc21 | · | i | · | i | · | ·
N#Cc1c(N2CCCC(O)C2)nc(N)c2c(N)nc3c(c12)CC(=O)N3C12CC3CC(CC(C3)C1)C2 (configuration not stated) | ? | 4.11µM* | 4.61µM* | 14.6µM* | 4.6 | -11.3
Cc1ccccc1C(=O)NC(=S)NCCN1CCOCC1 | -0.8% | i | -4.7% | i | 0.0 | -5.3
O=C(CCCNC(=O)/C(=C/c1ccc(F)cc1)NC(=O)c1ccccc1)OCc1ccccc1 | 16.3% | i | -0.7% | i | -137.5* | -1.1
c1ccc2nc3c(cc2c1)CCCC3 | · | i | · | ? | · | ·
Cc1cc(-c2ccc(/C=N/n3cnnc3)o2)ccc1Cl | -2.0% | i | -2.8% | i | -12.9 | -1.2
CCCCS(=O)CC(COCc1ccccc1)OC(=O)CSc1nc(C)cc(C)n1 (configuration not stated) | -1.1% | i | 1.5% | i | 2.7 | -11.0
O=C(Nc1ccc(Cl)cc1)c1nc[nH]c1C(=O)NCCCCNC(=O)c1[nH]cnc1C(=O)Nc1ccc(Cl)cc1 | -11.8% | ? | 4.5% | 20.6µM* | -8.6 | 0.3
O=c1cc(Cc2nnc(SCc3ccccc3)n2-c2ccc(Cl)cc2)[nH]c(=O)[nH]1 | -0.6% | i | -2.7% | i | 1.5 | 22.7

Screening results: PubChem, National Center for Advancing Translational Sciences (NCATS)
